Screening results (PubChem BioAssay)
NPR1 antag: Natriuretic polypeptide receptor (hNpr1) antagonism - Primary qHTS; actives 1.6% (n = 76,000); HEK293 hNpr1 GloSensor cGMP, ANP-stimulated luminescence; Atrial natriuretic peptide receptor 1 (Homo sapiens), P16066; AID 1347048, 2019; Potency, µM (highest dose often 46.3 µM), hits mostly inhibitors; calls by dose curve; note: nearly all actives have a fitted effect of over 60% in size
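HEK293 cells stably expressing human Npr1 and cGMP GloSensor pGS-40F, loaded 2 h with 2% GloSensor reagent, given compound 30 min at room temperature. Luminescence read before and 20 min after 0.1 nM hNppA.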
FLuc inh: Firefly luciferase inhibition profiling of diverse chemical library using quantitative high-throughput screening; purified P. pyralis luciferase, luminescence, biochemical; Potency, µM (doses to about 115 µM), usual class: inhibitors; actives 2.5% (n = 76,000); AID 1347043, 2019; Luciferin 4-monooxygenase (Photinus pyralis), P08659; note: nearly all actives have a fitted effect of over 65% in size
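FLuc 10nM, D-luciferin 10uM, ATP 10uM, Mg acetate 10mM, Tris acetate pH 7.5, Tween/BSA; cpd qHTS; enzyme added last; CCD luminescence.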
NIH3T3 tox: Cytotoxic Profiling in NIH 3T3 Cell Line of Diverse Libraries Using Quantitative High-Throughput Screening; NIH 3T3 viability, CellTiter-Glo ATP luminescence, 48-72 h; Potency, µM (titrated, usually from 96.7 µM), most hits filed as inhibitors; actives 4.3% (n = 94,000); note: nearly all actives have a fitted effect of over 55% in size
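ATP-dependent luminescence (CellTiter-Glo) served as the viability signal for NIH 3T3 cells treated with compound for 48 or 72 hr at 37 °C.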
HEK293 tox: Cytotoxic Profiling in HEK 293 Cell Line of Diverse Libraries Using Quantitative High-Throughput Screening; HEK 293 viability, ATP luminescence (CellTiter-Glo), 48-72 h; actives 6.6% (n = 94,000); Potency, µM (series often up to 115 µM), most hits filed as inhibitors; note: nearly all actives have a fitted effect of over 60% in size
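Pintool-delivered compounds were incubated with HEK 293 cells (250 cells/well) at 37 degree Celsius for 48 or 72 hr. ATP-dependent luminescence (CellTiter-Glo) then reported remaining viable cells.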
Of the large screens only hits and unclear results are named; the others gave an inactive call. Compounds with a hit are over-represented: about 11% of the library has one in this group of screens. Unless noted, calls come from the whole dose curve; as a rule, active = well fitted curve in the direction sought with a large enough effect; inconclusive = small, poorly fitted or top-dose-only effect, or another doubt; inactive = no such curve, though single readings can be large; an effect the other way counts as inactive or inconclusive.

CCc1nc2c(c(-c3ccc(O)cc3)n1)CN(Cc1ccc(C)cc1)CC2	HEK293 tox inconclusive
O=C1Cc2c(-c3ccccc3)n[nH]c2CN1CCOc1ccccc1	NPR1 antag 12.6µM, FLuc inh inconclusive, NIH3T3 tox inconclusive
COc1ncccc1-c1cnc2[nH]cc(CC(=O)NC3CC3)c2c1	NIH3T3 tox 25.1µM, HEK293 tox inconclusive
O=C(CCCc1ccccc1)N1CCC(Cc2nncn2-c2ccccc2)C1 (centres undefined)	none (no result: NPR1 antag, FLuc inh)
CC1(C)CC(Nc2nccc(-c3cnn(-c4ccccc4)c3)n2)CC(C)(C)N1	NIH3T3 tox 20µM, HEK293 tox inconclusive
C[S+](=O)([O-])N1CC2(CCN(Cc3c[nH]c4ccccc34)CC2)Cc2ccccc21	NIH3T3 tox 25µM, HEK293 tox 45µM (no result: NPR1 antag, FLuc inh)
COc1ccc(C(=O)N[C@H]2C[C@@H](Cc3cc(COc4ccccc4)on3)C2(C)C)cc1	NPR1 antag inconclusive, NIH3T3 tox 28µM, HEK293 tox inconclusive
Cn1cc(-c2ccnc(N3CCOCC3)c2)c2nc(COc3ccc(Cl)cc3)cn2c1=O	NPR1 antag inconclusive, FLuc inh inconclusive, NIH3T3 tox 28.2µM, HEK293 tox inconclusive
O=C(O)C1CN(C(=O)c2csc(-c3cccs3)n2)CCO1 (centres undefined)	none
O=C([C@@H]1C[C@@H](O)[C@H](O)[C@@H]2NC(=S)N(c3ccc(Cl)cc3)[C@@H]21)N1CCCCC1	FLuc inh 50µM
Cc1cc(C)cc(NC(=O)Cn2c(N3CCN(c4ccccc4)CC3)nc(C)cc2=O)c1	NIH3T3 tox inconclusive, HEK293 tox inconclusive
O=C(O)CCC(=O)N1Cc2[nH]cnc2C[C@H]1c1nc(-c2ccc(Cl)cc2)no1	FLuc inh 71µM
Cc1nn(-c2ccc(F)cc2)c(Oc2ccccc2)c1CCC(=O)N1CCOCC1	NIH3T3 tox inconclusive, HEK293 tox inconclusive
Cc1cn2nnc(C(=O)NCc3ccc4c(c3)OCO4)c2c(=O)[nH]1	FLuc inh 40µM
COCCn1c2c(c(=O)n1-c1ccccc1)CCN(C(=O)COc1ccccc1)C2	NIH3T3 tox inconclusive
COc1ccccc1Nc1ccnc(N2CCC(NC(=O)N(C)C)CC2)n1	HEK293 tox inconclusive (no result: NPR1 antag, FLuc inh)
Cc1cc(C(=O)N2CC(N(CC(C)C)C3CCOCC3)C2)nn1C	none
O=C(NCc1ccncc1)c1cc(C2CC2)nc2c1c(C1CCCN1)nn2-c1ccccc1 (centres undefined)	NIH3T3 tox 20µM, HEK293 tox 44.7µM (no result: NPR1 antag, FLuc inh)
CC1Oc2ccc(NC(=O)c3ccc(Cl)cc3)cc2CN(Cc2cc(F)cc(F)c2)C1=O (centres undefined)	NIH3T3 tox inconclusive, HEK293 tox 20µM
O=C(O)c1cccc(-c2n[nH]c3c2CC(=O)N(c2ccccc2)C3)c1	FLuc inh 63.1µM, NIH3T3 tox inconclusive, HEK293 tox inconclusive
COc1cccc(CN2CCCCCCNC(=O)[C@@H]3C[C@@H](C(=O)NCCc4cnc[nH]4)C[C@@H]32)c1	none
COc1ncccc1-c1cc(C2=CCOCC2)c2cncn2c1	NIH3T3 tox inconclusive
O=C(Nc1cccc(-c2ccc(N3CCOCC3)nn2)c1)Nc1ccc(F)cc1F	FLuc inh 2µM, NIH3T3 tox inconclusive, HEK293 tox inconclusive
N#Cc1ccc(CN2CCn3c(nn(-c4ccc(F)cc4F)c3=O)C2)cc1	HEK293 tox inconclusive
COc1ccc(OC)c(NC(=O)c2cc(-c3ccc[nH]3)n[nH]2)c1	FLuc inh inconclusive, NIH3T3 tox 45µM, HEK293 tox 40µM
CCc1cccc2c(C(CC(=O)NCCOC)c3ccc(OC)c(OC)c3)c[nH]c12 (centres undefined)	none
O=C1c2cnc(-c3ccccc3)nc2OCCN1Cc1ccc(F)cc1F	HEK293 tox 112µM
COCCN1C(=O)[C@@H]2C[C@@H](CN2Cc2ccc3ccccc3n2)Oc2ccccc21	FLuc inh inconclusive, NIH3T3 tox 100µM, HEK293 tox inconclusive
O=C(Nc1ccc(Cl)cc1)N1CCN(c2ccc3nnc(C4CC4)n3n2)CC1	NIH3T3 tox 22µM, HEK293 tox 35µM (no result: NPR1 antag, FLuc inh)
O=C(NC1CCCCC1)C1CCCCN1Cc1ccc(-c2ccsc2)cc1 (centres undefined)	HEK293 tox 40µM (no result: NPR1 antag, FLuc inh)
Cc1ccc(C(=O)N2CCC3(CC2)NC(=O)N(c2cccc(Cl)c2)N3)c(C)c1	NIH3T3 tox inconclusive, HEK293 tox inconclusive
CN1C[C@@H](NC(=O)Nc2ccc(F)cc2F)C[C@H]1c1nc(-c2ccccc2)no1	NPR1 antag inconclusive, HEK293 tox 63.1µM
